Assay outcomes as filed in PubChem BioAssay.
Rows were chosen to be rich in hits. Some 1.5% of all compounds tested hit in one or more screens of this group.
ANO1 activ – activates or potentiates the mouse TMEM16A chloride channel | Q8BHY3 | HEK293 TMEM16A/YFP-H148Q/I152L, iodide quench fluorescence; hits give low values | B-score at 10 µM | hit rate 0.3% among 340,000 | AID 623877;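 active = fluorescence-ratio B-score plate-corrected deviation score at least 3 library SD below zero, with starting fluorescence score within 5 deviations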;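 note: channel opened by trigger with iodide after compound preincubation; score built on the fluorescence ratio of max minus min over baseline; more negative score means more quench and so TMEM16A activation or potentiation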
Target sequence (Q8BHY3 whole entry, looked up): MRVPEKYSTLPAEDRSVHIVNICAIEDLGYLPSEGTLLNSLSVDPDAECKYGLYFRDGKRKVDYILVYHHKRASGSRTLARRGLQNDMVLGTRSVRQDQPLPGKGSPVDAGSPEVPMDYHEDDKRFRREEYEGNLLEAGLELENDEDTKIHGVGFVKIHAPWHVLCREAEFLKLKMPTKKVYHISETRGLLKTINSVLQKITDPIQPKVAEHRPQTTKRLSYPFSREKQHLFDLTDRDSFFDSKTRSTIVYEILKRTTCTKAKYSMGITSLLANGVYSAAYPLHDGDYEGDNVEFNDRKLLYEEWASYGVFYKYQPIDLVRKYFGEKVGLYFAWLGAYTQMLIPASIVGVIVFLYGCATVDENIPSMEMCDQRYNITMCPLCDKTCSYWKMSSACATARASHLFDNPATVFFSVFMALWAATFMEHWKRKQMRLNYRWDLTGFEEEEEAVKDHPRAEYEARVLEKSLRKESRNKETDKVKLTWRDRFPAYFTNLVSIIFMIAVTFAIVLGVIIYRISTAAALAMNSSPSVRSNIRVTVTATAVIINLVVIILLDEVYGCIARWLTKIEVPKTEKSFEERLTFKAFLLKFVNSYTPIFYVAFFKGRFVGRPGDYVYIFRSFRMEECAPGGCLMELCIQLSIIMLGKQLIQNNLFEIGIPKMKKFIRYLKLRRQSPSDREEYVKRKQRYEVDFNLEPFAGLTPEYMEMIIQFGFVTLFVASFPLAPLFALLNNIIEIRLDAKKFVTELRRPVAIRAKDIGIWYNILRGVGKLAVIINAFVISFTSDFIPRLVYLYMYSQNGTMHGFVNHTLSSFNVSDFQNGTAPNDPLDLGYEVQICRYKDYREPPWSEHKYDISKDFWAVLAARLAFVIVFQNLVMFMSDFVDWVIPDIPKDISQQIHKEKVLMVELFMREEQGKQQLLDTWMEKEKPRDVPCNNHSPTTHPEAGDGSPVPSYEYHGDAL
iPSC survival up – enhancers of human iPSC single-cell survival | hit rate 0.044% among 360,000 | survival enhancement, % at 20 µM | AID 602274 | hiPSC single-cell survival, ATPlite luminescence; 100% = ROCK inhibitor wells, 0% = DMSO; in the data active = survival enhancement above about 18%;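 note: cells exposed to compounds for 16 hours before the ATP read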
DAGLB inh – diacylglycerol lipase beta (human) inhibition; HEK293T DAGLB membrane lysate, EnzChek fluorogenic substrate; inhibition, % at 5.17 µM; hit rate 0.059% among 340,000; in the data active = inhibition above about 34%;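 note: 0% = enzyme with vehicle and 100% = wells lacking enzyme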
ABCB6 inh 2 – inhibitors of human ABC transporter ABCB6; Q9NP58; AID 602162; fluorescence ratio to DMSO, % at 10 µM; K562-ABCB6 porphyrin accumulation, flow cytometry, 1 h; hits give low values; hit rate 0.19% among 360,000;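 active = fluorescence ratio to DMSO below 75%, the collection mean minus 3 SD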;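 note: signal is porphyrin accumulated inside mitochondria; 100% equals median channel fluorescence of DMSO control wells; lower ratio means ABCB6 inhibition with less porphyrin fluorescence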
ANO1 block – inhibitors of mouse TMEM16A calcium-activated chloride channel. Q8BHY3. HEK293 TMEM16A/YFP iodide influx fluorescence, ionomycin. normalized B-score (activity score, 25-100; higher = stronger inhibition) at 10 µM. hit rate 1.2% among 310,000. AID 588511;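 active = ratio plate-corrected score three or more library SD toward inhibition, starting fluorescence score within five deviations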;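 note: score derived from kinetic fluorescence span divided by baseline fluorescence per well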
TMEM16A reconf – reconfirmed blocker of mouse TMEM16A calcium-activated chloride channel | shares compounds with ANO1 block | HEK293 TMEM16A/YFP-H148Q, iodide quench fluorescence; ionomycin added to raise cell calcium | inhibition, % at 10 µM | hit rate 39% among 2,300 | AID 652189;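 active = mean duplicate percent inhibition, scaled so buffer wells are 0 and the reference blocker 100, over three buffer SD above buffer mean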
HEK293 Ca mobil – counter-screen for TMEM16A inhibitors: effect on calcium mobilization; TMEM16A/YFP HEK293, Fluo4 calcium mobilization; hit rate 2% among 2,300; AID 652231; calcium response (% of ionomycin), % at 10 µM; shares compounds with ANO1 block;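 active = duplicate-averaged calcium signal over 20% of the ionomycin maximum, relative to buffer baseline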;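 note: each well's signal is peak minus trough fluorescence divided by its pre-addition baseline; 0% = buffer wells and 100% = ionomycin wells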
Parental YFP cnt – parental YFP-HEK293 iodide quench counter-screen activity; shares compounds with ANO1 block; ionomycin; YFP ratio F(max-min)/F0 at 10 µM; 2,300 tested, under 10 active;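 active = yellow fluorescent protein signal ratio exceeding the buffer control mean by over 5 SD of those controls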;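 note: ratio is mean of duplicate wells from kinetic YFP trace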
ClC-1 inh – selectivity of TMEM16A inhibitors: inhibition of rat ClC-1 chloride channel | AID 652236 | ratio percent, % at 10 µM | 2,300 tested, under 10 active | CHO ClC-1-YFP, iodide influx fluorescence quench; iodide control reads 0, buffer control 100 | shares compounds with ANO1 block;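 active = duplicate-mean ratio percent above the mean of iodide-only control wells, which defines zero, plus 5 of their SD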;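 note: higher percent means stronger block of ClC-1 iodide influx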
* hit, by the source's call; i = inactive; / = no result given.

SMILES	ANO1 activ	iPSC survival up	DAGLB inh	ABCB6 inh 2	ANO1 block	TMEM16A reconf	HEK293 Ca mobil	Parental YFP cnt	ClC-1 inh
CC(=O)Nc1ccc(S(=O)(=O)NCCC(=O)OCc2csc(CC(=O)Nc3ccccc3C)n2)cc1	i	-0.4	1.2	97.0	i	/	/	/	/
CC(Sc1nnnn1-c1ccccc1)C(=O)NC1CCCC1 (stereo unspecified)	i	1.4	-0.3	101.0	/	/	/	/	/
CC(C)C[C@H]1CNC(=S)N1C[C@H]1CCCN1C[C@H](CC(C)C)N1C[C@H](Cc2ccc(O)cc2)N(CC2CCCCC2)C1=S	/	-1.4	/	96.0	/	/	/	/	/
Cc1ccc(S(=O)(=O)N2CCC(C(=O)OCC(=O)NCCc3ccccc3)CC2)cc1C	i	0.3	-5.6	97.0	i	/	/	/	/
CC(C)Cc1ccc(CN2CCCC(NC(=O)c3ccnn3C)C2)cc1 (stereo unspecified)	i	-0.2	1.8	99.0	25*	i	i	-1.24	-8.0
Cc1sc2ncn(CC(=O)OCC(=O)NC(C)(C)C)c(=O)c2c1C	/	-0.8	1.5	98.0	i	i	i	-1.06	-5.0
C=CCN(C(=O)c1cccc(S(=O)(=O)N2CCN(C)CC2)c1)c1nc(-c2ccccc2)cs1	i	-0.8	-5.8	93.0	100*	20.5%*	i	-1.02	-7.0
COc1ccc(Cc2nc(-c3ccc(-n4cccc4)cc3)no2)cc1	i	-1.5	-19.1	92.0	i	/	/	/	/
c1ccc2c(c1)oc1c(Nc3ccc4c(c3)OCCO4)ncnc12	i	-4.3	-1.7	89.0	25*	i	i	-0.922	3.0
CCc1ccc(CNn2cnnc2SCC(=O)NC(C)(C)C)cc1	i	-1.7	2.0	88.0	100*	i	i	-1.13	-10.0
Cc1oc(-c2cc(F)ccc2F)nc1CN1CCN(c2ncnc3ccccc23)CC1	i	-0.1	-1.6	90.0	100*	20.0%*	i	-1.12	-19.0
COC(=O)c1cn(CCOc2ccccc2F)c2ccccc12	i	-1.8	-9.0	93.0	i	/	/	/	/
O=C(C1CCCCC1)N1CCN(c2ccnc3cc(Cl)ccc23)CC1	i	-0.7	-4.4	101.0	25*	18.0%*	i	-1.02	-14.0
CCN(CC)C(=O)C1CCCN(c2ccc([N+](=O)[O-])cc2/C=N/NC(=O)c2cccc(Br)c2)C1 (stereo unspecified)	i	-3.6	1.2	98.0	100*	i	i	-0.86	-12.0
CC(=O)c1cccc(NC(=O)c2ccc(CN3CCc4ccccc4C3)cc2)c1	i	-0.6	-2.4	94.0	i	20.0%*	i	-0.958	-11.0
Cc1cccc(NC(=O)C2C(c3ccccc3)C2(Cl)Cl)c1 (stereo unspecified)	i	-0.4	-5.7	94.0	100*	i	i	-0.909	-10.0
c1ccc(Nc2nc(NCC3CCCO3)c3ccccc3n2)cc1 (stereo unspecified)	i	-1.8	1.3	97.0	100*	i	i	-1.1	-14.5
CC1(C)NC(=S)NC1=S	i	3.0	0.0	103.0	/	/	/	/	/
COc1ccc(Cc2nc(-c3ccc(-n4cccc4)cc3)no2)cc1OC	i	0.3	-6.6	94.0	100*	i	i	-1.2	-0.5
COc1ccc(S(=O)(=O)NCC(c2ccco2)N2CCc3ccccc3C2)cc1 (stereo unspecified)	i	0.8	-6.5	100.0	i	/	/	/	/
Nc1nc(SCC(=O)N2CCc3ccccc3C2)[nH]c(=O)c1-c1ccccc1	i	-1.4	1.6	96.0	i	i	i	-1.02	-15.0
Cc1cc(C(=O)COC(=O)COc2ccc(C#N)cc2)c(C)n1C1CC1	i	1.5	-10.0	95.0	i	/	/	/	/
O=c1c(C/C=C/c2ccccc2)c(O)ccn1Cc1ccc(Cl)cc1Cl	i	-0.8	1.1	95.0	100*	i	i	-0.782	-18.0
CC(=O)Oc1ccc(-c2cccc(C(=O)NCC(=O)O)c2)cc1	i	2.1	2.1	100.0	25*	i	i	-1.1	-6.5
Fc1cccc(NC(=S)NCc2cccnc2)c1	i	2.3	0.8	94.0	i	/	/	/	/
SMILES	ANO1 activ	iPSC survival up	DAGLB inh	ABCB6 inh 2	ANO1 block	TMEM16A reconf	HEK293 Ca mobil	Parental YFP cnt	ClC-1 inh
Cc1ccc(C)c(S(=O)(=O)N2CCCCC2CCNC(=O)C(=O)NCc2ccncc2)c1 (stereo unspecified)	i	-0.2	-2.4	92.0	i	/	/	/	/
OCCCn1c(-c2ccccc2)csc1=Nc1ccccc1	i	5.1	0.7	95.0	100*	28.0%*	i	-1.04	-8.5
[O-][n+]1ccc(CC(O)(C(F)(F)F)C(F)(F)F)cc1	/	1.9	-1.9	99.0	/	/	/	/	/
COc1ccc(Cl)cc1NC(=O)Cn1c(C)csc1=O	i	0.3	2.6	92.0	/	/	/	/	/
CC(C)(C)OC(=O)N1CCC(NC(=O)c2[nH]c(C(F)(F)F)nc2-c2ccccc2)CC1	/	-0.4	/	97.0	/	/	/	/	/
COc1ccc2cc(CCNC(=O)c3ccc(S(=O)(=O)N4CCOCC4)cc3)c(=O)[nH]c2c1	i	-0.3	-1.6	99.0	i	/	/	/	/
CC1Sc2ccc(S(=O)(=O)N(C)Cc3ccccc3)cc2NC1=O (stereo unspecified)	i	0.0	2.9	90.0	25*	i	i	-0.819	-10.0
OCCNc1nc(Nc2ccc(Br)cc2)nc2ccccc12	/	/	/	/	25*	22.5%*	i	-1.38	-7.5
CC(Oc1ccc(Cl)cc1)C(=O)NCCN1C(=O)S/C(=C\c2cccnc2)C1=O (stereo unspecified)	i	-0.6	0.1	94.0	25*	55.0%*	i	-0.823	-3.0
Cc1ccc(NC(=O)c2c(C(F)(F)F)nn(C)c2SCc2cccc(C(F)(F)F)c2)cc1C	i	0.8	-9.5	94.0	100*	i	i	-0.981	-8.0
Cc1ccc(S(=O)(=O)NN=C2CCCc3ccccc32)cc1	/	-3.2	-7.4	98.0	/	/	/	/	/
COc1ccc(C)c2sc(N(CCN(C)C)C(=O)/C=C/c3cccs3)nc12	i	-0.3	-4.4	89.0	i	/	/	/	/
CC1=C(C(=O)OCC(Br)(Br)Br)C(c2cccc([N+](=O)[O-])c2)NC(=O)N1CCCC(=O)O (stereo unspecified)	i	6.5	3.3	101.0	25*	i	i	-0.991	-0.5
